The target of assay [1] is ATP-dependent translocase ABCB1 (Homo sapiens) (UniProt P08183). The assay can be described thus: P-glycoprotein substrate transport blockade – cell-based (AID 377; in the data active means fluorescence slope change above about 50%). Conditions: MDR1-expressing cells, fluorescent substrate accumulation slope; stronger effect = higher value; concentration not given here.
A short description of assay [2]: P. berghei load reduction in hepatocytes – cell-based, HepG2, luciferase luminescence, HepG2 viability, primary screen (AID 624349; in the data active means parasite load remaining mostly below about 12%, no sharp cut-off; inactive means mostly above about 10%;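 further: 100% = mean of DMSO negative control wells on the same plate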). Conditions: P. berghei liver stage in HepG2, luciferase luminescence, concentration not given here; parasite load remaining: stronger effect = lower value; viability: measured here: HepG2 viability without parasites.
A short description of assay [3]: viability loss with induced miR-34 in A549 – imaging, A549 dox-inducible miR-34, nuclei and caspase counts, primary screen (AID 1347080). Conditions: A549 miR-34 inducible, Hoechst nuclei count, 48 h.
Assay [4] is described as follows: compounds altering circadian rhythm period length – cell-based, LOPAC library, luminescence reporter (AID 2774; call rule not given here;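 further: values are relative to mean of DMSO wells on each plate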). To be noted: circadian reporter cells, at 7 µM, actives lie on both sides.
Assay [5] in a line: galactose survival enhancers in mitochondrial complex I cybrids – cell-based, galactose medium, ATP luminescence, primary screen (AID 1645843;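 active means z-score of at least 1.8 in each of two replicates, scored against plate mean and spread of sample wells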;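 further: positive z means more ATP and so rescue of galactose-driven cybrid death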). Conditions: complex I mutant cybrid cells, 72 h, stronger effect = higher value.
The nature of assay [6]: compounds altering viability of human ES cells (AID 493140; call rule not given here;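 further: cells exposed to compounds for four days before counting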). To be noted: human embryonic stem cell survival screen; stronger effect = higher value.
Assay [7] concerns Hepatitis C virus NS3 helicase. Nature of the assay: blockers of NS3h binding to ssDNA – biochemical, fluorescence polarization, LOPAC1280 library, primary screen (AID 687035; in the data active means inhibition above about 37%). Conditions: Purified HCV NS3 helicase, Cy5-dT15 ssDNA binding fluorescence polarization; stronger effect = higher value; concentration not given here. For orientation: In fluorescence polarisation assays a small probe gives low polarisation when free and higher when bound to something large.

Assay [8] can be described thus: compounds altering Cy5-DNA-NS3h complex signal – biochemical, LOPAC1280, artefact control for HCV NS3 helicase inhibitor project (AID 687037; call rule not given here). To be noted: Cy5-DNA-NS3h complex fluorescence interference counterscreen. A general note: A counterscreen serves to expose hits that act by an unwanted route or on another target.
Assay [9] can be described thus: signal quenchers or enhancers, Cy5 substrate/SSB – biochemical, NIH Clinical Collection, E. coli SSB, artefact control for HCV NS3 helicase inhibitor project (AID 743268; call rule not given here). Conditions: Cy5-oligo bound E. coli SSB, fluorescence interference.
For assay [10], the system named is Hepatitis C virus NS3 helicase. Nature of the assay: blockers of NS3h binding to DNA – biochemical, fluorescence polarization, NIH Clinical Collection, primary screen (AID 743270; call rule not given here). To be noted: NS3 helicase binding to Cy5-dT15 DNA, stronger effect = higher value, concentration not given here.
In assay [11] the target is Single-stranded DNA-binding protein (Escherichia coli (strain K12)) (UniProt P0AGE0). Nature of the assay: SSB-ssDNA binding inhibitors – biochemical, fluorescence polarization, NIH Clinical Collection, counter-screen for HCV NS3 helicase inhibitor project (AID 743271; in the data active means inhibition above about 28%). To be noted: E. coli SSB-DNA binding, stronger effect = higher value, concentration not given here.
The nature of assay [12]: compounds distorting NS3 helicase fluorescence signal – biochemical, NIH Clinical Collection, artefact control for HCV NS3 helicase inhibitor project (AID 743272; call rule not given here;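 further: HCV NS3 helicase with a Cy5 labelled single stranded DNA probe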). Conditions: fluorescence interference counterscreen, HCV NS3 helicase assay; stronger effect = lower value.
Where [13] appears, read: stronger effect = lower value, cell number ratio, induced over uninduced.
The mark [14] stands for this setting: measured here: relative caspase fold change +Dox/-Dox.
[15] abbreviates: measured here: total cells with miR-34 induction, stronger effect = lower value.
Where [16] appears, read: measured here: total cells without miR-34 induction.

Each structure is given as a SMILES string. Values joined by “and” are separate entries in the source; they are usually repeats but may differ in a detail not shown here. Identical values can stand only once. Inconclusive results are not listed. Active and inactive are the calls of the source.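 How the source made its calls, unless noted: active means compounds whose cell count with miR-34 switched on is under 0.7 times the count with it off; inactive means the rest.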

Chain of ATP-dependent translocase ABCB1 (Homo sapiens) (P08183 whole entry, looked up): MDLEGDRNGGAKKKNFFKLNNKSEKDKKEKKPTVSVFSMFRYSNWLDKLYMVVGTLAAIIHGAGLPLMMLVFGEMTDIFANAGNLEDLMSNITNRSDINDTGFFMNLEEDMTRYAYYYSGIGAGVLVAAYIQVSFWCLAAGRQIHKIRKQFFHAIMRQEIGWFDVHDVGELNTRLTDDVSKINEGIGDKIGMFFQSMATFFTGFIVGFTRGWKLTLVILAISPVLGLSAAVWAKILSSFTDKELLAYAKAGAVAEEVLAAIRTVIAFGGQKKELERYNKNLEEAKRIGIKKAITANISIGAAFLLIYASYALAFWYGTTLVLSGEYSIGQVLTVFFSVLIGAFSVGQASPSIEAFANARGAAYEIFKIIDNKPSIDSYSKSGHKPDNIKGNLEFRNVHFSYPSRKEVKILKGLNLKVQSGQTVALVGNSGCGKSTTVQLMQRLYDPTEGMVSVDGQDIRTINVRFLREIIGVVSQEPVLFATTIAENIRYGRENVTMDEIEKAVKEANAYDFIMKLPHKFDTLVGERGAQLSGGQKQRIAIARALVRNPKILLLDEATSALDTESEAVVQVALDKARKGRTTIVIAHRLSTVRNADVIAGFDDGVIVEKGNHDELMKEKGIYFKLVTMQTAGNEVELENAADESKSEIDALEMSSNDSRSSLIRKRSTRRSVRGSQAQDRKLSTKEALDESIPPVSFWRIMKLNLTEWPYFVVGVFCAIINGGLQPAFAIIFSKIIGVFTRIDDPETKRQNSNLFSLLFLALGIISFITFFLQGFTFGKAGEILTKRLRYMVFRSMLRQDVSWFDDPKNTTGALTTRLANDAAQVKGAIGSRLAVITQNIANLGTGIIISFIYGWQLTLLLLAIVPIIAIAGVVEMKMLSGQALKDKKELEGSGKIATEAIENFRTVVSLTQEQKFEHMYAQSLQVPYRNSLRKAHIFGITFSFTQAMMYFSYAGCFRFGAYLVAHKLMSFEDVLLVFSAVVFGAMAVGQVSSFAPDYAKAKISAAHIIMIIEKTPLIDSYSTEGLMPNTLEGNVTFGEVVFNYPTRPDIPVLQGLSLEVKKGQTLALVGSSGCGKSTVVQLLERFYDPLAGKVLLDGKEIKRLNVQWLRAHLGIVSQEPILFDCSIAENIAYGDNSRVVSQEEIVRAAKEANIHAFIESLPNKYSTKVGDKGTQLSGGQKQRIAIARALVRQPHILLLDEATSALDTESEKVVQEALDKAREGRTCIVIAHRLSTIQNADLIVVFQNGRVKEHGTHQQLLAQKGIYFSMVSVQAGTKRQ

In general, viability refers to a read-out of living cells in per cent, often relative to untreated cells. Consider `COC1=C[C@@H]2C3=C([C@@H]2C1=O)[C@@H](NC(C)=O)CCc1cc(OC)c(OC)c(OC)c13`, for which the fluorescence slope change in assay [1] was 70.2% (active). For the same compound, the parasite load remaining in [2] was 62.8% (inactive). In addition, the viability in assay [2] came out at 107%. Besides, the figures for the fold change in assay [3] (setting [13]) and in [3] (setting [14]) were 0.865 (inactive) and 1.41, respectively. Further, the cell count in assay [3] (setting [15]) turned out to be 9450; in assay [3] (setting [16]) it was 10900.
Take `NC(Cn1oc(=O)[nH]c1=O)C(=O)O` (configuration not stated): the period change in assay [4] is -0.055 h (inactive). The fold change in [3] (stronger effect = lower value) is 0.991 (inactive); in assay [3] (setting [14]), 0.896. The cell count is 10000 in assay [3] (setting [15]) and 10100 in assay [3] (setting [16]). Moreover, the z-score in [5] is 0.64 (inactive).
For `OC[C@H]1O[C@@H](n2cnc3cc(Cl)c(Cl)cc32)C(O)[C@H]1O` (some centres not stated), the survival in assay [6] is 56.1 (inactive). Further, the fold change in assay [3] (stronger effect = lower value) was 0.916 (inactive); in [3] (setting [14]), 0.917. Besides, the cell count in assay [3] (setting [15]) was found to be 1540; in assay [3] (setting [16]) it was 1680.
The like results for `CCCCCCCCCCCCCCCC(=O)OC[C@H](COP(=O)([O-])OCC[N+](C)(C)C)OC(C)=O` were, in that order, 57 (inactive), 0.988 (inactive), 1.32, 5610 and 5670.
Regarding `CC[C@H]1CN2CCC1C[C@H]2[C@H](O)c1ccnc2ccc(OC)cc12` (some centres not stated), the survival in assay [6] was 6.08 (inactive). Also, the parasite load remaining in assay [2] is 83.6% (inactive) and 51.6% (inactive). The viability in [2] is 106% and 80.9%. The results for the fold change in [3] (setting [13]) and in assay [3] (setting [14]) were 0.867 (inactive) and 1.17, respectively. In addition, the results for the cell count in [3] (setting [15]) and in assay [3] (setting [16]) were 8140 and 9390, respectively.
`C[C@]12CCC3C(CCC4=CC(=O)CC[C@@]43C)C1CCC2O` (some centres not stated): the fold change is 0.881 (inactive) in assay [3] (stronger effect = lower value) and 1.72 in assay [3] (setting [14]). The cell count in assay [3] (setting [15]) amounted to 8500; in [3] (setting [16]), 9660. In addition, the z-score in assay [5] was 0.515 (inactive).
The like results for `C[C@]12CCC(O)CC1=CCC1C2CC[C@]2(C)C(=O)CCC12` (some centres not stated) were, in that order, 1.16 (inactive), 1.21, 7950, 6860 and -0.11 (inactive).
Taken in the same sequence, the figures for `C[C@]12CCC(=O)C=C1CCC1C2CC[C@@]2(C)C1CC[C@]2(C)O` (some centres not stated) were 1.16 (inactive), 0.795, 2670, 2300 and -1.03 (inactive).
In the case of `C/C=C1/C[N+]2(C)CCC34C(=C(C=O)[C@H]1C[C@@H]32)Nc1ccccc14` (some centres not stated), in assay [1], the fluorescence slope change was 21.2% (inactive). For the same compound, the survival in assay [6] was 3.83 (inactive). Besides, in assay [2], the parasite load remaining was 95% (inactive). In addition, the viability in [2] was found to be 101%. The fold change in [3] (stronger effect = lower value) is 0.931 (inactive); in assay [3] (setting [14]), 1.21. In addition, the cell count in assay [3] (setting [15]) came to 8700; in [3] (setting [16]), 9340.
As to `COc1cc2c(cc1OC)[C@@]13CCN4CC5=CCOC6CC(=O)N2C1C6C5CC43` (some centres not stated), the fold change in assay [3] (setting [13]) was 0.989 (inactive); in [3] (setting [14]), 1.53. In addition, the cell count in [3] (setting [15]) worked out at 8280; in [3] (setting [16]), 8360. The z-score in assay [5] was -0.335 (inactive).
One may read the inhibition as the drop in the measured response relative to a control, in per cent. For `CC(C)(O)[C@@H]1[C@H]2OC(=O)[C@@H]1[C@]1(O)C[C@H]3O[C@]34C(=O)O[C@H]2[C@]14C` (tested in a mixture with another compound), the period change in [4] is -0.105 h (inactive). Also, in assay [2], the parasite load remaining is 96.3% (inactive). Also, in [2], the viability came to 67.1%. Besides, the inhibition in assay [7] is -5% (inactive); in assay [10] it was 0.4% (inactive); in assay [11] it was -0.1% (inactive). In addition, the fluorescence ratio (interference) in [8] is 1 (inactive). Also, the fluorescence ratio is 1 (inactive) in assay [9] and 0.9 (inactive) in assay [12]. The fold change in [3] (stronger effect = lower value) was 1.06 (inactive); in assay [3] (setting [14]), 1.05. The cell count was 11200 in assay [3] (setting [15]) and 10500 in assay [3] (setting [16]). Further, in assay [5], the z-score is 0.54 (inactive).

(Values after PubChem BioAssay.)
